AMA1-RON2 inh – AMA1-RON2 (P. falciparum) interaction inhibition; AlphaScreen AMA1-biotinylated RON2 peptide binding; Potency, µM (highest dose often 58.2 µM), usual class: inhibitors; 0.2% of 360,000 active; active = well fitted inhibition curve with a large enough effect; inconclusive = small, poorly fitted or top-dose-only effect; inactive = no such curve, though single readings can be large or run the other way; also: nearly all actives have a fitted effect of over 45% in size
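AMA1 (3D7) with his tag at 25 nM final met compounds first, then biotinylated RON2 peptide at 25 nM; detection used donor plus acceptor beads, 10 µg/mL apiece, read by AlphaScreen after 30 min at room temperature.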
Cycloheximide cs – counter-screen for Shiga toxin inhibitors: cycloheximide protein synthesis inhibition | cell reporter, cycloheximide protein synthesis inhibition counterscreen | max response, % | 12% of 300,000 active | AID 2314; in the data active = max response mostly above about 13%, no sharp cut-off; inactive = mostly below about 14%; also: read at 38.3 µM for the half of the compounds with a filed dose
LASV entry inh – blocks Lassa virus binding to or entry into cells; 1.2% of 300,000 active; Potency, µM (series often up to 37.9 µM), usual class: inhibitors; Lassa virus pseudotype entry inhibition, cell reporter; calls by dose curve; tested in HEK293 cells; also: nearly all actives have a fitted effect of over 50% in size
Marburg entry inh – blocks Marburg virus binding to or entry into cells | Marburg virus pseudotyped entry inhibition, cell reporter | Potency, µM (series often up to 37.8 µM), actives largely listed as inhibitors | 1.8% of 300,000 active; calls by dose curve; tested in HEK293 cells
Shiga toxin inh – Shiga toxin inhibition; AID 2315; Vero cells, Shiga toxin protein synthesis inhibition reporter; inhibition, % at 38.7 µM; 9.2% of 290,000 active; in the data active = inhibition mostly above about 28%, no sharp cut-off; inactive = mostly below about 43%
Numbers stand for hits; i = inactive; ? = inconclusive; nt = no result given; ! = not confirmed by another sample. This is one part of a sample in which hits are shown more often than they occur.

SMILES	AMA1-RON2 inh	Cycloheximide cs	LASV entry inh	Marburg entry inh	Shiga toxin inh
Nc1nc(CSc2ccccn2)nc(Nc2ccccc2)n1	i	33.0	?	?	69.6
CCCc1nnc(NC(=O)c2cccc(OC)c2)s1	i	62	i	i	73
COc1ccccc1OCCCCN1CCN(C(c2ccccc2)c2ccccc2)CC1	?	i	18.4µM	?	i
Cc1cc(C(=O)C(C)Sc2cccc[n+]2[O-])c(C)n1-c1ccc(Cl)cc1 (stereo not given)	i	10.1	?	?	i
COC(=O)CCCC[C@@H]1O[C@H](CCc2ccccc2)Cc2[nH]c(=S)[nH]c(=O)c21	i	nt	nt	nt	nt
COc1cccc(/C=C/c2ccc3cccc(O)c3n2)c1OC	i	58	nt	nt	127
Cc1ccc(C(=O)NC2CCCCNC2=O)cc1C (stereo not given)	i	37.6	i	?	64.5
COc1ccc(C(=O)Nc2ccc(N3CCOCC3)cc2)cc1S(=O)(=O)N1CCOCC1	i	nt	i	i	nt
Cc1ccccc1-c1ccc(/C=C2/SC(N3CCOCC3)=NC2=O)o1	i	i	13µM	?	i
Nc1ccc(-c2nnn(Cc3ccccc3)n2)cc1	i	nt	i	?	nt
O=C(Nc1sc2c(c1C(=O)O)CCCC2)C(=O)N1CCOCC1	i	20	nt	nt	33
COc1cccc(C(=O)O/N=C(\N)c2ccc([N+](=O)[O-])cc2)c1	i	32.7	?	i	76.2
Cc1ccc(-c2cc(C(=O)N3CCCCC3)c3ccccc3n2)cc1C	i	23	nt	nt	i
COc1ccc(CNS(=O)(=O)CCNC(=O)c2ccccc2)cc1	i	nt	i	?	nt
O=C(N/N=C/c1cccs1)[C@H]1C[C@@H]1c1ccccc1	i	i	i	i	i
O=C(Nc1ccc(Cl)cc1)c1ccc(CN2CCc3ccccc3C2)cc1	i	i	nt	nt	i
Cc1cccc(NC(=O)CSc2nc3nc4c(cc3c(=O)n2-c2ccccc2)CCCC4)c1	i	i	i	10µM	i
CCC(=O)Nc1nc(-c2ccccc2)nc(SC)c1C(C)=O	i	i	nt	nt	i
CC1=C(/C=C/c2ccccc2)CCN(C)C1	i	33	i	i	i
Cc1cnc(C(=O)OCC(=O)c2ccc(C)s2)cn1	i	nt	nt	nt	nt
CCc1ccccc1NC(=O)c1ccc2c(O)c(S(=O)(=O)c3ccc(OC)cc3)c(=O)[nH]c2c1	i	i	nt	nt	i
COc1ccc(COC(=O)N/C=C/c2ccco2)cc1	i	i	1.2µM	i	i
CCOC(=O)COc1cc(N)c(Cl)cc1Cl	i	27	i	i	i
CCOC(=O)c1cnc2c(ccc3ccccc32)c1Cl	i	21	i	i	121
CN(C)/C=N/c1nc(-c2ccc3ccccc3c2)cs1	i	47	10µM	?	61
SMILES	AMA1-RON2 inh	Cycloheximide cs	LASV entry inh	Marburg entry inh	Shiga toxin inh
O=C(COC(=O)C1=COCCO1)Nc1ccccc1	i	52.4	?	?	64.1
CCOc1cc(CNc2ccc3c(c2)OCCO3)cc(Br)c1OCC	?	28	i	?	67
COc1ccc(-c2noc(-c3ccc(NCc4ccco4)c([N+](=O)[O-])c3)n2)cc1OC	nt	nt	i	i	nt
CC[n+]1ccc(C(=O)NCc2ccccc2)cc1	i	i	i	?	i
COc1ccccc1C(=O)Nc1ccc2c(c1)C(=O)NC2=O	i	28	nt	nt	22
Cc1cccc(NC(=O)Cn2cnc3c(oc4ccccc43)c2=O)c1	i	i	i	i	i
O=C(NCc1nc2ccccc2[nH]1)c1c(F)c(F)c(F)c(F)c1F	i	i	i	?	i
CCOC(=O)C1CCCN(C(=O)c2ccc3c(c2)N(Cc2ccccc2)C(=O)c2ccccc2S3(=O)=O)C1 (stereo not given)	nt	nt	i	i	nt
O=C(O)/C(=C\C(=O)c1ccccc1)Nc1ccccc1	nt	51.4	nt	nt	83.5
COc1ccccc1NC(=O)Cn1c(=O)n(Cc2nc(-c3ccccc3)no2)c(=O)c2ccccc21	nt	nt	i	nt	nt
Cc1nn(Cc2ccccc2Cl)c(C)c1C(=O)NCC(c1cccs1)N1CCOCC1 (stereo not given)	i	nt	i	i	nt
C/C(=N\NC(=O)C1(C)CC1(Br)Br)c1ccc(NC(=O)C2CCC2)cc1 (stereo not given)	i	i	?	i	i
O=C(CSc1cccc2cccnc12)Nc1ccccc1F	i	15.5	i	i	i
COC(=O)N[C@H](CC(C)=O)c1ccc(Cl)cc1	nt	nt	nt	i	nt
CC(=O)N1CCCc2cc(S(=O)(=O)N3CCCC(C(=O)N4CCN(c5cc(C)ccc5C)CC4)C3)ccc21 (stereo not given)	i	i	5.62µM	?	i
O=C(Nc1cccc(S(=O)(=O)C(F)(F)F)c1)[C@H]1C[C@H](O)[C@@H](CO)O1	i	nt	nt	nt	nt
O=C(/C=C/c1cccs1)Nc1nncs1	i	33.5	nt	nt	53.6
COc1cccc(-c2cc(C(=O)N3CCOCC3)no2)c1	i	40.1	i	10µM	i
Cc1ccc(NC(=O)N2CCC(c3ccccc3)C2)cc1C (stereo not given)	i	53	?	?	101

Screening results as filed in PubChem BioAssay.
